# Assay outcomes as filed in PubChem BioAssay.
# The list is not random: actives were taken first. Their share in the collection is about 10%.
# BAZ2B block: inhibitors of human BAZ2B bromodomain; Q9UIF8; AlphaScreen BAZ2B-H3K14Ac peptide displacement; Potency, µM (series often up to 114 µM), most hits filed as inhibitors; 360,000 compounds, 4.4% hits; further: nearly all actives have a fitted effect of over 60% in size
#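 BAZ2B (50 nM) with biotin-H3(5-23)K14Ac peptide (50 nM) in PBS pH 7.4, 0.01% Tween-20, preformed 30 min, then compound 30 min at room temperature; top concentration 110uM. AlphaScreen streptavidin donor/nickel chelate acceptor beads (10 ug/mL final), 20 min dark, signal read.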
# GLS inhibitor: blocks human kidney-isoform glutaminase activity; 410,000 compounds, 0.21% hits; GLS enzymatic activity, qHTS titration; Potency, µM (top dose mostly 45.5 µM), most hits filed as inhibitors
# Target sequence (O94925 whole entry, looked up, canonical isoform): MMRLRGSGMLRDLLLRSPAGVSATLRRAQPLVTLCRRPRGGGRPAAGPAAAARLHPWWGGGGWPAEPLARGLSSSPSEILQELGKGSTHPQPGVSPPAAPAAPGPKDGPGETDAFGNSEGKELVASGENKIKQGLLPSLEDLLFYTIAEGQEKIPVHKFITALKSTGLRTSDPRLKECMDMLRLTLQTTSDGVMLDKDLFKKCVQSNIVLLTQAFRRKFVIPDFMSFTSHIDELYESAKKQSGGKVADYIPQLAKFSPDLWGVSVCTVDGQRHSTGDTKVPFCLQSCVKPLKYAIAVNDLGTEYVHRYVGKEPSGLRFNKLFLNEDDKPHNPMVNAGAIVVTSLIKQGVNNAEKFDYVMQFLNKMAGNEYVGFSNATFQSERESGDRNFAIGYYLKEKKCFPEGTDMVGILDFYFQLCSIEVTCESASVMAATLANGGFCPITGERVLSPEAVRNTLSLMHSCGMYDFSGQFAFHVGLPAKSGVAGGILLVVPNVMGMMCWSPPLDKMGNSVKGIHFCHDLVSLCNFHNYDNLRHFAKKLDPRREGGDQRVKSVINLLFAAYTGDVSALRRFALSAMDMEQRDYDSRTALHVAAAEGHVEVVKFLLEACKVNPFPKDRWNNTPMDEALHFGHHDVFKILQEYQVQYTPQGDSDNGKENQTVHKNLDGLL
#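 Human kidney-isoform GLS in 45 mM KH2PO4 pH 8.2, 0.02% Tween-20, with compound, started with 1mM L-Glutamine (added stock). Glutamate oxidase/HRP/Amplex red coupled fluorescence read at start and after 30 min at RT.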
# G9a inh: G9a (human) methyltransferase inhibition. 350,000 compounds, 8.8% hits. Potency, µM (top dose mostly 102 µM), actives largely listed as inhibitors. G9a H3K9 monomethylation, AlphaScreen, 2 h; further: nearly all actives have a fitted effect of over 75% in size
#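 Signal arises when biotinylated H3K9 peptide, once monomethylated, bridges streptavidin donor and antibody-captured acceptor beads. Enzyme at 20 nM was preincubated 15 min with test compounds; peptide 500 nM and SAM 20 uM then reacted for 2 h.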
# L3MBTL1 block: blocks human L3MBTL1; Q9Y468; AlphaScreen L3MBTL1–H3K9me1 peptide binding; Potency, µM (titrated, usually from 57.1 µM), usual class: inhibitors; 230,000 compounds, 0.66% hits; AID 485360; further: nearly all actives have a fitted effect of over 60% in size
#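 AlphaScreen assay: L3MBTL1 (50 nM final) was preincubated 30 min at room temperature with biotinylated H3(1-15)K9me1 peptide (75 nM final), then 30 min with library compounds; streptavidin donor and nickel chelate acceptor beads (10 ug/mL final) added, 30 min dark.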
# HP1b binding inh: blocks HP1-beta chromodomain binding to methylated histone tails; P83916; AlphaScreen HP1-beta / biotin-H3K9me3 peptide binding; Potency, µM (highest dose often 114 µM), usual class: inhibitors; 390,000 compounds, 0.56% hits; AID 540317; further: nearly all actives have a fitted effect of over 70% in size
#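 AlphaScreen: HP1-beta (50 nM) preformed 30 min with biotin-H3(1-18)K9me3 peptide (50 nM) in PBS pH 7.4, 0.01% Tween-20. Compound added for 30 min at RT, then streptavidin donor/nickel chelate acceptor beads (10 ug/mL) for 30 min.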
# JMJD2A Tudor inh: blocks the human JMJD2A Tudor domain; O75164; AlphaScreen JMJD2A-Tudor / H3K4me3 peptide binding; Potency, µM (doses to about 114 µM), hits mostly inhibitors; 390,000 compounds, 4.4% hits; AID 504339; further: nearly all actives have a fitted effect of over 50% in size
# A number is an active result; 0 = inactive; ? = inconclusive; - = not tested or not shown; [ ] = dose if it differs, or a comment. The call rests on the fitted dose curve; in most records, active means well fitted curve in the direction sought with a large enough effect; inconclusive means small, poorly fitted or top-dose-only effect, or another doubt; inactive means no such curve, though single readings can be large; an effect the other way counts as inactive or inconclusive.
SMILES,BAZ2B block,GLS inhibitor,G9a inh,L3MBTL1 block,HP1b binding inh,JMJD2A Tudor inh
COc1ccc(-n2ccnc(NCCc3ccc(S(N)(=O)=O)cc3)c2=O)cc1,0,0,?,-,0,0
O=C(CSc1nc2c(c(=O)n1-c1ccccc1)SCC2)N1CCN(c2ccccc2)CC1,0,0,45µM,0,0,?
COC(=O)c1[nH]c2ccc(F)cc2c1NC(=O)Nc1ccc(OC)cc1,0,0,0[2.33 µM],0,0,0
Cc1ccc(CN(Cc2ccco2)C(=S)NCC(=O)NCc2cccnc2)cc1,?,0,13µM,-,?,0
CCOc1ccc(C(=O)/C=C/c2ccc(OC)c(OC)c2)cc1,0,0,?,0,0,0
O=C(/C=C/Nc1ccccc1)c1ccccc1,?,0,0[0.501 µM],-,0,0
O=C(CC(NCCc1ccccc1)C(=O)O)Nc1ccc(O)cc1 (stereo unspecified),?,-,22µM,-,-,-
CCOC(=O)c1c(NC(=O)c2cc(-c3ccc(O)cc3)on2)sc(C(C)=O)c1C,0,?,22µM,0,0,0
O=C(Cn1c(=O)oc2ccccc21)NCc1ccccc1Cl,0,0,0,-,0,0
COc1ccccc1NC(=O)c1c(NCc2ccc(OC)c(OC)c2OC)sc2c1CCC2,0,0,?,-,0,0
COc1ccc(C2=NS(=O)(=O)N(C)C(C(=O)Nc3ccc(OC)c(OC)c3)=C2)cc1,?,0,35.5µM,0,0,?
CCOC(=O)N1CCN(C2CCCN(C(=O)c3ccccc3C(F)(F)F)C2)CC1 (stereo unspecified),0,0,71µM,-,0,0
CCOC(=O)C1CCCN(Cc2ccccc2OCC)C1 (stereo unspecified),?,0,?,0,?,5.62µM
Cc1ccc(C)c(NC(=O)CCN2C(=O)c3ccccc3Sc3ncccc32)c1,0,0,0,-,0,0
O=C(Nc1ccc(Cl)cc1)c1cc2c(cc1O)[nH]c1ccccc12,0,13µM,?,-,0,0
CCOc1ccc(Cc2nnc(SCC(=O)c3ccc(OC)cc3)o2)cc1,0,0,?,0,0,0
Cn1c(SCc2cccc3ccccc23)nnc1-c1ccco1,0,0,16µM,0,0,0
COC(=O)N/N=C/c1ccc(-c2ccc(C)c(Cl)c2)o1,0,0,0,0,0,0
O=C(Cc1csc(-c2ccccc2)n1)NCc1ccco1,?,0,?,0,0,0
O=C(O)c1ccc(N/N=C/c2cc(Br)cs2)cc1,0,8.9µM,0,-,0,0
CCOc1ccc(C(=O)N2CC(=O)Nc3ccc(C)cc3C2c2ccc(F)cc2)cc1OCC (stereo unspecified),0,0,0,-,0,0
COc1ccc(Cc2c3cc(OC)c(OC)cc3cc[n+]2C)cc1OC,0,0,0,-,?,22µM
Cc1c2cnn(-c3ccccc3)c(=O)c2c(C)n1C(C)C(=O)Nc1ccccc1C(F)(F)F (stereo unspecified),0,0,0,-,0,0
CC(C)/C(=N\NS(=O)(=O)c1ccc(Br)cc1)c1cccs1,0,0,?,0,0,50.1µM
O=C(NC(Nc1nc2ccc([N+](=O)[O-])cc2s1)(C(F)(F)F)C(F)(F)F)c1ccccc1Cl,0,0,79µM,0,0,?
SMILES,BAZ2B block,GLS inhibitor,G9a inh,L3MBTL1 block,HP1b binding inh,JMJD2A Tudor inh
CCSc1nc2cc(S(=O)(=O)N3CCOCC3)ccc2o1,-,0,-,0,?,28.2µM
Cc1cc2nc(C)n(CCCNC(=O)Nc3cccc4ccccc34)c2cc1C,0,0,0,-,0,50.1µM
COc1ccc(CC(=O)NNC(=S)Nc2ccccc2)cc1Br,0,0,?,0,0,0
COC(=O)Cc1c(C)[nH]n(-c2cc(Cl)cc(Cl)c2)c1=O,?,0,40µM,-,0,0
CCCN1C(=O)c2ccccc2NC1c1ccc(OC)c(COc2ccc([N+](=O)[O-])cc2)c1 (stereo unspecified),-,-,-,-,0,0
N#CCCN(C(=S)Nc1ccc(S(=O)(=O)N2CCOCC2)cc1)c1ccccc1F,0,0,44.7µM,0,0,0
CC(C)CC(=O)/C(=C\c1ccc(Cl)cc1Cl)n1cncn1,0,0,79µM,0,0,0
COc1cc(OC)c(OC)cc1CN1CCSCC1,79µM,0,?,0,?,3.2µM
O=C(/C=C/c1cccnc1)c1cccc(O)c1,0,0,35.5µM,-,0,?
O=C(Nc1cccc(C(F)(F)F)c1)c1cc(S(=O)(=O)N2CCCC2)c[nH]1,0,0,0,-,0,0
CCc1ccc(C2=NNC(=Nc3c(C)n(C)n(-c4ccccc4)c3=O)SC2)cc1,0,0,25µM,-,0,0
COc1ccc(CN2C(=O)N(c3ccc(F)cc3)C(=O)C2CC(=O)Nc2cc(OC)cc(OC)c2)cc1 (stereo unspecified),0,0,0,-,0,0
N#Cc1nc(Nc2cccc(-c3ccccc3)c2)nc(NC2CCCC2)n1,-,-,-,-,-,0
Fc1ccc(-c2nc(-c3cccs3)[nH]c2-c2ccc(F)cc2)cc1,45µM,0,?,0,0,?
COc1ccc2c(c1[N+](=O)[O-])CCC/C2=N/OC(=O)c1ccccc1SC,?,0,44.7µM,0,0,0
CCCCC(=O)Nc1ccc(C(=O)NNC(=S)NC(=O)c2ccco2)cc1,0,0,25µM,-,0,0
Cc1ccc(S(=O)(=O)NC(C)c2ccccc2)cc1[N+](=O)[O-] (stereo unspecified),0,0,0,0,0,0
Cc1cc(C)c(S(=O)(=O)NCC(c2ccc(N(C)C)cc2)N2CCc3ccccc32)c(C)c1 (stereo unspecified),3.16µM,0,11.2µM,-,?,12.6µM
OCCN(Cc1ccccc1)Cc1cccc(Cl)c1Cl,50.1µM,0,?,0,?,10µM
c1csc(-c2nnc(N3CCOCC3)c3ccccc23)c1,0,0,39.8µM,0,0,0[11.4 µM]
O=C(CN1CCN(S(=O)(=O)c2ccc(F)c(Cl)c2)CC1)N1CCNC1=O,0,0,0,0,0,39.8µM
COc1ccc(-n2cccc2/C=C2/NC(=O)N(c3cccc(Cl)c3)C2=O)cc1,0,0,?,0,0,0
COCCN1C(=O)C(=O)/C(=C(/O)c2ccc(S(=O)(=O)N3CCOCC3)cc2)C1c1cccc(Cl)c1 (stereo unspecified),0,0,0,0,0,0
COc1ccc(C(=O)NCC(c2cccnc2)N2CCN(c3ccccc3F)CC2)cc1OC (stereo unspecified),0,0,0,-,0,0
CN(C)c1ccc(NC(=O)c2ccc(COc3cccc(Cl)c3)o2)cc1,10µM,0,?,-,?,13µM
SMILES,BAZ2B block,GLS inhibitor,G9a inh,L3MBTL1 block,HP1b binding inh,JMJD2A Tudor inh
CCOc1ccc(CNC(=O)c2ccccc2NC(=O)C2=CSCCO2)cc1,0,0,0,-,0,32µM
Cc1ccc(NC(=O)CCl)cc1S(=O)(=O)N1CCCCCC1,-,0,?,0,0,0
COc1ccccc1N1CCN(C(=O)c2ccc(Cl)c(S(=O)(=O)NCc3ccco3)c2)CC1,0,0,0,-,0,0
Cc1ccc(S(=O)(=O)NN2C(=O)/C(=C/c3ccccn3)SC2=S)cc1,0,0,40µM,0,0,0
CCn1cc(C(=O)N(C)c2ccc(C(C)C)cc2)c2cc(OC)c(OC)cc2c1=O,0,0,0,-,0,0
CCOC(=O)/C(C#N)=C1\CCCN1CC(N)=S,0,0,18µM,0,0,0
Cc1ccc2nc(CSc3nnc(NC(=O)c4ccc(C(C)(C)C)cc4)s3)cc(=O)n2c1,0,0,0,-,0,0
CN(C)S(=O)(=O)c1cccc(NC(=O)c2cc3c(cc2Cl)N2CCCCCC2=NS3(=O)=O)c1,0,0,0,-,0,0
COc1ccc(NC(=O)c2cc3c(=O)n(Cc4cccnc4)ccc3nc2C)cc1Cl,0,0,0,-,0,0
